Reference: PubChem BioAssay
The source made the active and inactive calls.

Experiments:
[1] = system: Plasmodium falciparum Sir2 (PF13_0152, Sir2A); assay: pfSir2 binders on small-molecule microarrays, primary screen, biochemical, small-molecule microarray, 635 nm fluorescence (AID 1098); details: small-molecule microarray binding, fluorescence 635 nm; higher = more signal;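 further: score merges spot fluorescence intensity with its signal-to-noise ratio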
[2] = small-molecule microarray binders of probe aDKK1, primary screen, biochemical, biotinylated probe, 635/667 nm fluorescence (AID 1099); details: higher = more signal;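 further: score merges 667nm spot fluorescence with signal to noise across triplicate slides; reference of the scale not given here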
[3] = small-molecule microarray binders of probe aCHRDL2, primary screen, biochemical, biotinylated probe, 635/667 nm fluorescence (AID 1100); details: higher = more signal
[4] = splicing luciferase reporter signal modulators, primary screen, spliceosome inhibition project, cell-based, HEK293, splice +/- reporter (AID 1101); details: luminescence, 24 h, higher = more signal, called active from +8 up or from −8 down;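 further: HEK293 cells carrying a splicing-competent luciferase reporter gene; test concentration not given here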
[5] = target: Fibroblast growth factor 10 (Homo sapiens) (UniProt O15520); assay: FGF10 binders on small-molecule microarrays, primary screen, biochemical, small-molecule microarray, 635 nm fluorescence (AID 1102); details: FGF10 binding, fluorescence 635 nm, higher = more signal
Chain of Fibroblast growth factor 10 (Homo sapiens) (O15520 whole entry, looked up): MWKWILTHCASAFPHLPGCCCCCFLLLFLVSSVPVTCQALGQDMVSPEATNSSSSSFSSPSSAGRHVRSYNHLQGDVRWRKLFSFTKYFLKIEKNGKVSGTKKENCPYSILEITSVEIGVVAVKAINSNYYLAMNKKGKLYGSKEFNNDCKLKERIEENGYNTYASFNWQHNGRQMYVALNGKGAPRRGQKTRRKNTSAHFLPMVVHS

[6] = system: glycogen synthase kinase-3 (GSK3A per assay name; protocol says GSK3B); assay: GSK3 binders on small-molecule microarrays, primary screen, biochemical, small-molecule microarray, 635 nm fluorescence, GSK3A (AID 1103); details: small-molecule microarray binding, fluorescence 635 nm; higher = more signal; further: the record names both GSK3A and GSK3B
[7] = target: Epidermal growth factor receptor (Homo sapiens) (UniProt P00533); assay: EGFR binders on small-molecule microarrays, primary screen, biochemical, small-molecule microarray, 635 nm fluorescence (AID 1104); details: EGFR binding, higher = more signal;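 further: score merges 667 nm emission intensity with spot signal to noise over triplicate slides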
Chain of Epidermal growth factor receptor (Homo sapiens) (P00533 whole entry, looked up): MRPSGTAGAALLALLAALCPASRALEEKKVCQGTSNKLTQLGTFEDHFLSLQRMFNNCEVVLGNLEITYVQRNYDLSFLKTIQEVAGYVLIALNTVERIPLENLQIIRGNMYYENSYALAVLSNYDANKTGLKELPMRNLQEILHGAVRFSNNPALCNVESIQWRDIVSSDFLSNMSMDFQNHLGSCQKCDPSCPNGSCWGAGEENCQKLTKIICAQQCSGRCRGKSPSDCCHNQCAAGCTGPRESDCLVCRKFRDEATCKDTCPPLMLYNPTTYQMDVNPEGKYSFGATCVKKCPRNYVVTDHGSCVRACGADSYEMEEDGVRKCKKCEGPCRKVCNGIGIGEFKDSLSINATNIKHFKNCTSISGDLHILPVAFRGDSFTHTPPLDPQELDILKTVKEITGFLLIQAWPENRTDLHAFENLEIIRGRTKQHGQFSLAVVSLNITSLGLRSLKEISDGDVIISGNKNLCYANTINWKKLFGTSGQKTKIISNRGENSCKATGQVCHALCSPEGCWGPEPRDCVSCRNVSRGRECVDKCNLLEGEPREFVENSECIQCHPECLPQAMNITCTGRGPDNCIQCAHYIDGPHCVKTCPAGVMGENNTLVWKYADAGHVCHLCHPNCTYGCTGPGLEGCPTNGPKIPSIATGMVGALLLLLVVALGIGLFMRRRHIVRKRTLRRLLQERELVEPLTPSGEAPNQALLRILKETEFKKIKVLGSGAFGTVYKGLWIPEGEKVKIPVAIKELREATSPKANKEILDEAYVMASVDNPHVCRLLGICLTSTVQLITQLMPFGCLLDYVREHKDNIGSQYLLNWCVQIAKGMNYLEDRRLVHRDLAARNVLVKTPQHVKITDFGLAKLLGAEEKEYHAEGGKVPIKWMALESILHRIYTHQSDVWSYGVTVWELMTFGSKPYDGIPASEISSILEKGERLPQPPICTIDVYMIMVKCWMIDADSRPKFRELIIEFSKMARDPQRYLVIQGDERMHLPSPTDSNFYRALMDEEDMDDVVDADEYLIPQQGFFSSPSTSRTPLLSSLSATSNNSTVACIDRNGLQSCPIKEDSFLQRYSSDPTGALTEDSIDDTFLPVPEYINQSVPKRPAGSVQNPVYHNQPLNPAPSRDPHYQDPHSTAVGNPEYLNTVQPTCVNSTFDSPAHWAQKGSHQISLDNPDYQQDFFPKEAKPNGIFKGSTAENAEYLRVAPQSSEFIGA

[8] = target: Follistatin-related protein 3 (Homo sapiens) (UniProt O95633); assay: FSTL3 binders on small-molecule microarrays, primary screen, biochemical, small-molecule microarray, 635 nm fluorescence (AID 1105); details: FSTL3 binding, higher = more signal;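 further: score merges emission near 667 nm and signal to noise per printed spot across three slides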
Chain of Follistatin-related protein 3 (Homo sapiens) (O95633 whole entry, looked up): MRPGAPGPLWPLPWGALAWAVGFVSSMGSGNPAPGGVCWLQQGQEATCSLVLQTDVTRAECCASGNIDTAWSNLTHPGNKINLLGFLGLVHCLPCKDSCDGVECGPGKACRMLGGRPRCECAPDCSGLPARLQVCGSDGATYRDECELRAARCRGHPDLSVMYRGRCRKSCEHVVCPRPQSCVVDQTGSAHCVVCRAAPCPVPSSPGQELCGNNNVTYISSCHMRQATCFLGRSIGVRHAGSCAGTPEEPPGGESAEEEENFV

[9] = target: Dickkopf-related protein 1 (Homo sapiens) (UniProt O94907); assay: DKK1 binders on small-molecule microarrays, primary screen, biochemical, small-molecule microarray, 635 nm fluorescence scan (AID 1106); details: DKK1 binding, higher = more signal;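 further: score merges emission near 667 nm with signal to noise over three replicate slides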
Chain of Dickkopf-related protein 1 (Homo sapiens) (O94907 whole entry, looked up): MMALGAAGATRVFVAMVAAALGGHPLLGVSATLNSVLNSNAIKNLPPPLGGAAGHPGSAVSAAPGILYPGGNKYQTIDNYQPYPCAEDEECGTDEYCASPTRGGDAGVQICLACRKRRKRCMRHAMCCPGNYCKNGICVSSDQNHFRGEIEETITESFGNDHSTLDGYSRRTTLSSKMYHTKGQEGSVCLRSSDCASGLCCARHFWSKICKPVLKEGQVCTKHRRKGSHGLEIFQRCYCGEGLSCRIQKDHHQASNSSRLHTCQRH

[10] = system: Inhibin beta A chain (activin A); assay: INHBA (activin A) binders on microarrays, primary screen, biochemical, small-molecule microarray, 635 nm fluorescence scan (AID 1107); details: small-molecule microarray binding, higher = more signal;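 further: mouse activin A protein probed at 4.33 µg/mL on printed slides; score merges bound-protein fluorescence near 667 nm with spot signal-to-noise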

For `CCOC(=O)C[C@H]1[C@H](OC(=O)c2ccc(-c3ccccc3)cc2)[C@@H](NC(=O)c2ccc3ccccc3c2)c2cc(OCCCO)ccc2N1C(=O)c1ccc2ccccc2n1`, the composite z-score [1] was 0.33, the composite z-score [2] was -0.0069 and the composite z-score [3] was 0.221. For the same molecule, the z-score [4] was -0.634 (inactive), the composite z-score [5] was 0.577 and the composite z-score [6] was 0.439. For the same molecule, the composite z-score [7] was 0.098, the composite z-score [8] was 0.458 and the composite z-score [9] was 0.426. It also gave a composite z-score [10] of 0.31.

`CCCCC(CC)C(O)C1C=CC2C(=O)N(c3ccccc3)C(=O)C2N1Nc1ccc([N+](=O)[O-])cc1` (stereo not given) showed a composite z-score [1] of 1.31, a composite z-score [2] of 0.68 and a composite z-score [3] of 0.457. For the same molecule, the z-score [4] was 0.63 (inactive), the composite z-score [5] was 1.01 and the composite z-score [6] was 1.34. The composite z-score [7] was 0.444, the composite z-score [8] was 1.34 and the composite z-score [9] was 0.155. The composite z-score [10] was 0.532.

In the case of `COc1cc2c(cc1OC)CN(C(=O)[C@H]1[C@@H]3C(=O)O[C@@H](c4ccccc4)[C@@H](c4ccccc4)N3[C@@H](c3ccc(OCCO)cc3)[C@]13C(=O)Nc1ccc(C#CC4(O)CCCCCC4)cc13)CC2`, the composite z-score [1] is reported as 1.09, the composite z-score [2] is reported as 1.59 and the composite z-score [3] is reported as 0.623. For the same molecule, the z-score [4] was 0.415 (inactive), the composite z-score [5] was 1.12 and the composite z-score [6] was 1.31. It also gave a composite z-score [7] of 1.02, a composite z-score [8] of 1.33 and a composite z-score [9] of 1.31. It also gave a composite z-score [10] of 1.07.

Molecule `CC(C)C(CO)N1C(=O)[C@]2(C)C3C(=O)OCCC/C=C\[C@H]3OC23C=CCN(c2ccc(Cl)cc2)C(=O)[C@@H]13` (stereo not given in full) has a composite z-score [1] of 1.11, a composite z-score [2] of -0.095 and a composite z-score [3] of 0.38. For the same molecule, the z-score [4] was 0.242 (inactive), the composite z-score [5] was -0.382 and the composite z-score [6] was -0.028. It also gave a composite z-score [7] of -0.599, a composite z-score [8] of -0.518 and a composite z-score [9] of -0.821. For the same molecule, the composite z-score [10] was 0.717.

In the case of `COCC(=C=CC[C@H](O)c1cccc(OCCO)c1)C[C@H](O)c1ccccn1`, the composite z-score [1] is reported as 0.543, the composite z-score [2] is reported as 0.161 and the composite z-score [3] is reported as -0.173. The z-score [4] was -1 (inactive), the composite z-score [5] was 1.3 and the composite z-score [6] was -0.214. For the same molecule, the composite z-score [7] was -0.366, the composite z-score [8] was -0.0496 and the composite z-score [9] was 0.354. For the same molecule, the composite z-score [10] was 0.281.

For `Cc1ccc(S[C@]2(C(=O)NCC(C)C)CC(=O)N(Cc3ccccc3Cl)[C@@H]2c2ccc(CO)cc2I)cc1`, the composite z-score [1] was 1.22, the composite z-score [2] was 0.117 and the composite z-score [3] was 0.791. The z-score [4] was -0.611 (inactive), the composite z-score [5] was -0.85 and the composite z-score [6] was -0.408. For the same molecule, the composite z-score [7] was -0.409, the composite z-score [8] was -0.615 and the composite z-score [9] was -0.557. For the same molecule, the composite z-score [10] was 0.67.

Work on `CN(C)CCCNC(=O)[C@@H]1c2ccccc2C(=O)N(CC23CC4CC(CC(C4)C2)C3)[C@H]1c1ccc(CO)cc1` yielded a composite z-score [1] of 1.15, a composite z-score [2] of -0.46 and a composite z-score [3] of 0.296. For the same molecule, the z-score [4] was -0.751 (inactive), the composite z-score [5] was 1.17 and the composite z-score [6] was 0.98. For the same molecule, the composite z-score [7] was 0.425, the composite z-score [8] was 1.15 and the composite z-score [9] was 0.872. It also gave a composite z-score [10] of -0.111.

For `O=C1O[C@@H](c2ccccc2)[C@@H](c2ccccc2)N2[C@@H](c3ccc(O)cc3)[C@]3(C(=O)Nc4ccc(C#CCCO)cc43)[C@@H](C(=O)Nc3nc4ccccc4s3)[C@H]12`, the composite z-score [1] was 0.94, the composite z-score [2] was 0.0179 and the composite z-score [3] was 0.376. The z-score [4] was 0.344 (inactive), the composite z-score [5] was 1.17 and the composite z-score [6] was 1.13. For the same molecule, the composite z-score [7] was 0.214, the composite z-score [8] was 0.545 and the composite z-score [9] was -0.17. The composite z-score [10] was 0.0507.

Work on `CCCCN1CC=CC23O[C@@H]4C=CCOC(=O)[C@@H]4[C@H]2C(=O)N(C(C)CO)[C@@H]3C1=O` (stereo not given in full) yielded a composite z-score [1] of 1.1, a composite z-score [2] of 0.198 and a composite z-score [3] of 0.774. For the same molecule, the z-score [4] was 0.408 (inactive), the composite z-score [5] was -0.291 and the composite z-score [6] was -1.44. It also gave a composite z-score [7] of -1.21, a composite z-score [8] of -1.22 and a composite z-score [9] of -1.14. It also gave a composite z-score [10] of 0.286.

Molecule `[N-]=[N+]=NCc1ccccc1C[C@]1(C(=O)NCC(O)CO)N=C(c2ccc(OCCCO)cc2)O[C@H]1c1ccccc1CN=[N+]=[N-]` (stereo not given in full) has a composite z-score [1] of 0.425, a composite z-score [2] of 0.384 and a composite z-score [3] of 0.953. For the same molecule, the z-score [4] was -0.47 (inactive), the composite z-score [5] was 1.08 and the composite z-score [6] was 1.15. It also gave a composite z-score [7] of -0.154, a composite z-score [8] of -0.392 and a composite z-score [9] of -0.749. It also gave a composite z-score [10] of 0.387.

`C=CC[C@]12N=C(c3ccc(OCCCO)cc3)O[C@H]1c1ccccc1N(C)C2=O` showed a composite z-score [1] of 1.24, a composite z-score [2] of 0.765 and a composite z-score [3] of 0.864. The z-score [4] was -1.06 (inactive), the composite z-score [5] was 0.597 and the composite z-score [6] was 1.3. The composite z-score [7] was 0.177, the composite z-score [8] was 0.472 and the composite z-score [9] was 0.334. It also gave a composite z-score [10] of 1.3.

`COc1ccc(C(O)C2C=CC3C(=O)N(c4ccccc4)C(=O)C3N2Nc2ccccc2)cc1OCc1ccccc1` (stereo not given) showed a composite z-score [1] of 0.964, a composite z-score [2] of 0.294 and a composite z-score [3] of 0.77. The z-score [4] was 0.161 (inactive), the composite z-score [5] was 1.21 and the composite z-score [6] was 1.29. The composite z-score [7] was -0.0831, the composite z-score [8] was 1.29 and the composite z-score [9] was -0.0662. The composite z-score [10] was 0.726.

For `CC(C)OC(=O)CC(=O)CC(O)c1cccc(C#N)c1` (stereo not given), the composite z-score [1] was 0.431, the composite z-score [2] was 0.662 and the composite z-score [3] was 1.04. For the same molecule, the z-score [4] was -1.69 (inactive), the composite z-score [5] was 0.632 and the composite z-score [6] was 0.646. The composite z-score [7] was 0.23, the composite z-score [8] was 0.74 and the composite z-score [9] was -0.618. For the same molecule, the composite z-score [10] was 0.964.

Molecule `COc1ccc([Si](C)(C)[C@H]2[C@H](CCO)O[C@@]3(C(=O)N(Cc4cccc(N5CCCCC5=O)c4)c4ccccc43)[C@@H]2C)cc1` has a composite z-score [1] of 1.08, a composite z-score [2] of 0.176 and a composite z-score [3] of 0.0883. The z-score [4] was -2.37 (inactive), the composite z-score [5] was 0.748 and the composite z-score [6] was 0.845. The composite z-score [7] was 0.525, the composite z-score [8] was 1.16 and the composite z-score [9] was 0.82. The composite z-score [10] was 0.861.

Work on `COCCOC(=O)N1C(=O)[C@@]2(c3cc(C#Cc4ccc(OC)cc4)ccc31)[C@H](C(=O)N1CCCCCCC1)[C@H]1C(=O)O[C@H](c3ccccc3)[C@H](c3ccccc3)N1[C@@H]2c1ccc(O)cc1` yielded a composite z-score [1] of 0.773, a composite z-score [2] of 1.12 and a composite z-score [3] of 0.522. The z-score [4] was -0.527 (inactive), the composite z-score [5] was 0.546 and the composite z-score [6] was 1.15. It also gave a composite z-score [7] of 0.519, a composite z-score [8] of 1.31 and a composite z-score [9] of 0.567. It also gave a composite z-score [10] of 1.35.

Molecule `CC(C)C(=C=CC[C@H](O)c1ccc(OCCO)cc1)C[C@H](O)c1cc(Cl)cc(Cl)c1O` has a composite z-score [1] of 0.631, a composite z-score [2] of -0.0017 and a composite z-score [3] of -0.249. For the same molecule, the z-score [4] was -0.492 (inactive), the composite z-score [5] was 0.893 and the composite z-score [6] was 0.741. It also gave a composite z-score [7] of 0.122, a composite z-score [8] of 0.699 and a composite z-score [9] of -0.0061. It also gave a composite z-score [10] of 0.707.
